The values that follow come from PubChem BioAssay (NCATS).

Molecules are shown by their SMILES. Inconclusive results are not listed. Entries that show only a call come without a potency. Activity calls are given as the source filed them. Calls come from the whole dose curve.

The nature of the test: Cytotoxicity counterscreen for inhibitors of SARS-CoV-2 cell entry (AID 1645845). Note: nearly all actives have a fitted effect of over 50% in size. Particulars: cell viability (SARS-CoV-2 entry assay cells); series mostly up to 57.1 µM. The text has this:
Assay Provider: Wei Zheng, Ph.D.
National Center for Advancing Translational Sciences, National Institute of Health, Rockville, MD.
SARS-CoV-2 spike protein, within the viral envelope, mediates viral attachment and infection of host cells. The SARS-CoV-2 spike protein specifically binds to the host receptor ACE2 (Angiotensin-converting enzyme 2). This interaction promotes endocytosis of the viral particle, additional events lead to viral-host cell membrane fusion and release of the viral contents, allowing viral replication.
While SARS-CoV-2 requires BSL-3 facilities for live virus work, pseudo-typed partices (PP) that incorporate SARS-CoV-2 spike proteins without replication elements could facilitate studies on viral entry mechanisms in a BSL-2 setting. This PP cell entry assay could also enable screening of small molecule compound libraries in BSL-2 setting to identify inhibitors of SARS-CoV-2 cell entry. To eliminate false positive compounds, ATP content cytotoxicity assay was screened in the same cell line.
SEQUENCE No. (e.g., 1, 2, 3, etc.); […] (e.g., Cells, Incubation, Reagent, etc.); VALUE and DESCRIPTION.
1. Cells. Seed 1500 HEK293-ACE2 cells (Expi293F with stable expression of human ACE2) in 2 uL/well media (DMEM, 10% FBS, 1x L-glutamine, 1x Pen/Strep, 1 ug/ml puromycin) in white 1536-well assay plates (Greiner #782073).
2. Incubation. Incubate at 37 C with 5% CO2 overnight (~16 h).
3. Compounds. Dispense 23 nL/well compounds in DMSO via pin transfer.
4. Incubation. Incubate for 1 h at 37C 5% CO2.
5. Reagent. Dispense 2 uL/well of media (DMEM, 10% FBS, 1x L-glutamine, 1x Pen/Strep, 1 ug/ml puromycin).
6. Incubation. Incubate at for 48h at 37C 5% CO2
7. Reagent. Dispense 4 uL/well of ATPLite 1step luminescence assay reagent (PerkinElmer #6016739).
8. Incubation. Incubate for 15 min at room temperature.
9. Detection. Read luminescence signal (Viewlux plate reader, PerkinElmer). Data was normalized with wells containing cells as 100%, and wells without cells (media only control) as 0%.
On the technique in general: A counterscreen serves to expose hits that act by an unwanted route or on another target.
`O=C(OC1C(OC(=O)c2cccnc2)C(OC(=O)c2cccnc2)C(OC(=O)c2cccnc2)C(OC(=O)c2cccnc2)C1OC(=O)c1cccnc1)c1cccnc1` (stereo not given): the Potency entry is “inactive”.

`CCN(CC)C(=O)Cc1csc(NS(=O)(=O)c2cccc(Cl)c2C)n1`: the Potency entry is “inactive”. For the compound `O=C(O)c1ccc(-c2c[nH]c3ncc(-c4ccccc4)cc23)cc1C1CCCC1`, the Potency result was “inactive”. Turning to `Clc1ccc(-c2nc3sccn3c2/C=N/OCc2ccc(Cl)c(Cl)c2)cc1`, the Potency result was “inactive”. Consider `CCCCC(C)(O)CC=C[C@H]1[C@H](O)CC(=O)[C@H]1CCCCCCC(=O)OC` (stereo not given in full), for which the Potency result is “inactive”.

With `CCCCC(=O)OCC(=O)[C@]1(O)Cc2c(O)c3c(c(O)c2[C@@H](O[C@H]2C[C@H](NC(=O)C(F)(F)F)[C@H](O)[C@H](C)O2)C1)C(=O)c1c(OC)cccc1C3=O`, the Potency entry is “inactive”. As for `COc1ncc(Nc2ncc([C@H](C)N3CCN(S(C)(=O)=O)CC3)cc2-c2nc(C)nc(N)n2)cc1F`, the Potency entry was “inactive”. To `CN(CCCCCCCCCCN(C)C(=O)Oc1cccc([N+](C)(C)C)c1)C(=O)Oc1cccc([N+](C)(C)C)c1` belongs “inactive”; to `COc1ccc(CNc2nc(N3CCC[C@H]3CO)ncc2C(=O)NCc2ncccn2)cc1Cl`, “inactive”. Next, `COc1cc2c3c(n(CCCN4CCOCC4)c(=O)c2cc1OC)-c1cc2c(cc1C3=O)OCO2`: “inactive”; `COC(=O)CCC(=O)CN`: “inactive”; `CC1(COc2ccc(N3CCC(Oc4ccc(OC(F)(F)F)cc4)CC3)cc2)Cn2cc([N+](=O)[O-])nc2O1` (stereo not given): “inactive”. To `C#C[C@]1(O)CC[C@H]2[C@@H]3CCC4=C/C(=N/O)CC[C@@H]4[C@H]3CC[C@@]21CC` belongs “inactive”; to `CCC(C(=O)NC(N)=O)c1ccccc1` (stereo not given), “inactive”; to `CCCCC(CC)COC(=O)CC(C(=O)OCC(CC)CCCC)S(=O)(=O)O` (stereo not given), “inactive”.

On to `Cc1cc(-c2ccc(N=Nc3c(S(=O)(=O)O)cc4cc(S(=O)(=O)O)cc(N)c4c3O)c(C)c2)ccc1N=Nc1c(S(=O)(=O)O)cc2cc(S(=O)(=O)O)cc(N)c2c1O`, for which the Potency result is “inactive”. Regarding `CCCCC(O)c1ccccc1` (stereo not given), the Potency entry is “inactive”.

For the compound `CCC[C@H](NC(=O)[C@@H]1[C@H]2CCC[C@H]2CN1C(=O)[C@@H](NC(=O)[C@@H](NC(=O)c1cnccn1)C1CCCCC1)C(C)(C)C)C(=O)C(=O)NC1CC1`, the Potency entry is “inactive”.

On to `CN1C(=O)C[C@@H](C(=O)N[C@@H](Cc2cnc[nH]2)C(=O)N2CCC[C@H]2C(N)=O)NC1=O`, for which the Potency result was “inactive”. Next, `CC(C)(C)NCC(O)COc1ccccc1C#N` (stereo not given): “inactive”; `Cc1ncc(COP(=O)(O)O)c(C)c1O`: “inactive”. To `Nc1nccn2c(C3CCC(C(=O)O)CC3)nc(-c3cc4cccc(Cl)c4[nH]3)c12` (stereo not given) belongs “inactive”. To `C[C@H]1[C@H](O)[C@@H](C)/C=C/C=C/CC/C=C/C=C/C=C/C=C/C(OC2O[C@H](C)[C@@H](O)[C@H](N)[C@@H]2O)CC2O[C@](O)(CC(O)C(O)CCC(O)CC(O)CC(O)CC(=O)O[C@H]1C)CC(O)C2C(=O)O` (stereo not given in full) belongs “inactive”; to `FC(F)(F)c1ccc(CNc2ccc(Cc3c[nH]c4ncc(Cl)cc34)cn2)cn1`, “inactive”. For the compound `CC1(C)S[C@H]2[C@H](NC(=O)[C@@H](N)c3ccc(O)cc3)C(=O)N2[C@H]1C(=O)O`, the Potency result is “inactive”.

In the case of `CC(CN1c2ccccc2Sc2cccnc21)N(C)C` (stereo not given), the Potency result is “inactive”.

`CC1(C)C2CC[C@]3(C)C(C(=O)C=C4[C@@H]5C[C@@](C)(C(=O)O)CC[C@]5(C)CC[C@]43C)[C@@]2(C)CC[C@@H]1O` (stereo not given in full): the Potency result was “inactive”. Consider `CC(C)(C)NC(=O)[C@H]1CC[C@H]2[C@@H]3CC=C4C=C(C(=O)O)CC[C@]4(C)[C@H]3CC[C@]12C`, for which the Potency result was “inactive”.

Turning to `O=C(C[C@@H]1C/C=C\CCC(=O)O[C@H](c2ccccc2)CNC1=O)NCc1ccc(Cl)cc1`, the Potency result was “inactive”.

For the compound `O=C(O)CCC/C=C\C[C@@H]1[C@@H](/C=C/[C@@H](O)COc2cccc(Cl)c2)[C@H](O)C[C@@H]1O`, the Potency entry is “inactive”. For `OC(c1ccc(-c2ccc(CN3CCN(Cc4ccncc4)CC3)cc2)c(F)c1)(C(F)(F)F)C(F)(F)F`, the Potency entry was “inactive”. Next, `CC(C)C(=O)OCC(=O)[C@@]12O[C@H](C3CCCCC3)O[C@@H]1C[C@H]1[C@@H]3CCC4=CC(=O)C=C[C@]4(C)[C@H]3[C@@H](O)C[C@@]12C`: “inactive”.

For `c1ccc(-c2cc(CCC3CCNCC3)c3ccccc3n2)cc1`, the Potency entry is “inactive”. With `COc1cc(O)c(C(=O)Nc2nc(C(=O)NCCN(C(C)C)C(C)C)cs2)cc1OC`, the Potency result is “inactive”. Next, `CNC(C)[C@@H](O)c1ccc(O)cc1` (stereo not given in full): “inactive”; `C[C@H]1[C@H](C)CC[C@]2(C(=O)O)CC[C@]3(C)C(=CC[C@@H]4[C@@]5(C)CC[C@H](O)C(C)(C)[C@@H]5CC[C@]43C)[C@H]12`: “inactive”.

As to `CNC(=O)Cn1cc(-c2ccc3c(c2)C(F)CC32NC(=O)N(CC(=O)N(Cc3ccc(F)cc3)[C@@H](C)C(F)(F)F)C2=O)cn1` (stereo not given in full), the Potency result was “inactive”. To `CC(C)[C@H]1C(=O)N[C@@H](CCCN=C(N)N)C(=O)NCC(=O)N[C@@H](CC(=O)O)C(=O)N[C@H](Cc2ccccc2)C(=O)N1C` belongs “inactive”; to `C[C@]12CCC3[C@@H](CC[C@H]4NC(=O)C=C[C@]34C)[C@@H]1CC[C@@H]2C(=O)Nc1cc(C(F)(F)F)ccc1C(F)(F)F` (stereo not given in full), “inactive”. As for `COc1cc(OC)c(/C=C/S(=O)(=O)Cc2ccc(OC)c(OP(=O)(O)O)c2)c(OC)c1`, the Potency entry was “inactive”.
